Reference: publication PMC5540273 (PLoS ONE, 2017)

system: MAK; conditions: concentration: 1 μM,replicates: in singlicate; n = 1
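Also: KINOMEscan kinase panel screen.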

Row | SMILES | %Inh
1 | Cn1ccc2ncnc(Oc3ccc(NC(=O)Nc4cc(C(C)(C)C)on4)c(Cl)c3)c21 | 0%
2 | CC(=O)Nc1ccc(-c2cc3ncnc(SCC(=O)O)c3s2)cc1 | 52%
3 | CN(c1ccccc1CNc1nc(Nc2ccc3c(c2)CC(=O)N3)ncc1C(F)(F)F)S(C)(=O)=O | 16%
4 | FC(F)(F)c1cc(Br)cc(Nc2nccc(-c3cnn4ncccc34)n2)c1 [GW810578] | 55%
5 | O=C1NCCc2[nH]c(-c3ccncc3)cc21 | 21%
6 | O=C(Nc1cccc(C(F)(F)F)c1)c1cccc(Oc2ccc3nccn3n2)c1 | 0%
7 | Cc1ccc(CC(=O)N2CCc3cc(-c4cn(C)c5ncnc(N)c45)ccc32)cc1 [GSK2634758] | 4%
8 | COC(=O)c1cccc(NC(=O)NC2CCN(c3ccnc(NCc4ccc(F)cc4)n3)CC2)c1 [GSK1379860] | 28%
9 | Cn1ccc2ncnc(Oc3ccc(NC(=O)Nc4ccnc(C(F)(F)F)c4)c(Cl)c3)c21 | 5%
10 | O=C(NOCC1CC1)c1cc(Br)c(F)c(F)c1Nc1ccc(I)cc1Cl | 37%
11 | COc1ccc(Nc2nccc(N3CCC(NC(=O)c4cccc(C#N)c4)C3)n2)cc1 (stereo not shown) [GSK1379730] | 26%
12 | COc1cccc(C2=C(Nc3cccc(Cl)c3)C(=O)NC2=O)c1 [SB-341556] | 0%
13 | Cc1n[nH]c2cc(Nc3ccnc(Nc4cccc(CN5CCOCC5)c4)n3)ccc12 [GW682569] | 20%
14 | C[C@@H]1CNc2c(sc3ccc4nc(-c5ccncc5)ccc4c23)C(=O)N1 | 0%
15 | C[C@@H]1CCN(C(=O)N2CCCC2)C[C@@H]1N(C)c1ncnc2[nH]ccc12 | 14%
16 | Cl.c1ccc(Oc2ccc(Nc3ccnc4cc(-c5ccc(CN6CCNCC6)o5)ccc34)cc2)nc1 [GW567142] | 21%
17 | COc1cc2c(Nc3ccc(NC(=O)c4ccccc4)cc3)ncnc2cc1OCCCN1CCOCC1 [GSK301329] | 0%
18 | c1ccc(Oc2ccc(Nc3ccnc4ccc(-c5ccccn5)cc34)cc2)cc1 [GW407034] | 59%
19 | COc1cc2ncn(-c3cc(OCC4CCCCC4)c(C(N)=O)s3)c2cc1OC [GSK204559] | 18%

Row | SMILES | %Inh
20 | C[C@@H]1CNc2c(sc3ccc4nc(-c5ccc(O)cc5)ccc4c23)C(=O)N1 | 46%
21 | NC(=O)c1ccc(-c2cc3ncnc(SCC(=O)O)c3s2)cc1 | 45%
22 | CS(=O)(=O)Nc1ccc(-c2ccnc3[nH]ccc23)cc1 [GSK993273] | 0%
23 | N#Cc1cccc(C(=O)NC2CCN(c3ccnc(Nc4ccc(F)cc4)n3)C2)c1 (stereo not shown) [GSK1379708] | 18%
24 | CS(=O)(=O)c1cccc(CNc2nc(Nc3ccc4c(c3)[C@@H]3C[C@@H]4CNC3=O)ncc2C(F)(F)F)c1 | 0%
25 | COc1cc(Nc2nccc(N3CCC(NC(=O)c4cccc(C#N)c4)C3)n2)cc(OC)c1OC (stereo not shown) [GSK1379751] | 7%
26 | CN1CCN(CCCNc2nccc(-c3c(-c4ccc(F)cc4)nn4cc(C(N)=O)ccc34)n2)CC1 [GW622475] | 50%
27 | COc1cccc(OC)c1C(=O)Nc1cccc(-c2nn3ccccc3c2-c2ccnc(Nc3cccc(F)c3)n2)c1 [GSK361065] | 14%
28 | CCOC(=O)N1CCC(n2cnc(-c3ccc(F)cc3)c2-c2ccnc(N)n2)CC1 [SB-219952] | 0%
29 | COC(=O)Nc1nc2cc(Oc3ccc(NC(=O)Nc4cc(C(F)(F)F)ccc4Cl)cc3)ccc2[nH]1.Cl [GW697465] | 20%
30 | CS(=O)c1ccc(-c2coc3ccc(-c4n[nH]c(=O)o4)cc23)cc1 (stereo not shown) | 0%
31 | Cn1ccc2ncnc(Oc3ccc(NC(=O)Nc4cncc(C(F)(F)F)c4)c(Cl)c3)c21 | 0%
32 | Nc1nccc(-c2ccc3c(N)n[nH]c3c2)n1 [GSK1034945] | 81%
33 | NC(=O)Nc1sc(-c2ccc(F)cc2)cc1C(N)=O [GW789449] | 0%
34 | CN1CCN(CCNc2nc3cc(Oc4ccc(NC(=O)Nc5cc(C(F)(F)F)ccc5F)cc4)ccc3[nH]2)CC1.Cl.Cl [GW768504] | 13%
35 | Cl.Nc1n[nH]c2cc(-c3ccccn3)ccc12 [GSK2189892] | 29%
36 | CCn1c(-c2nonc2N)nc2cncc(CNC3CCNCC3)c21.Cl [SB-747651] | 29%
37 | Cn1ccc2ncnc(Oc3ccc(NC(=O)Nc4cccc(C(F)(F)F)c4)c(Cl)c3)c21 | 28%
